Among all 48,000 compounds or so, about 13,000 (27%) showed an effect of 50% or more. The list shows a part of the results.

The test system of this assay is Wolbachia pipientis. The assay can be described thus: Anti-Wolbachia Cell-Based Screen. The class given is functional. Set-up: scale not given: in the data most compounds retested in dose-response had high values. To be noted: 5 µM.
As for `CCC1=N[C@@]2(CC[C@@H]3CN(S(=O)(=O)CC(C)C)C[C@@H]32)C(=O)N1CC1CC1`, the “Percent Effect” value is 6.599%.
The figure for `CC(C)c1cc2c(O)nc(CSCC(=O)NCc3ccccn3)nc2s1` is -13.17%; for `CCN(Cc1ccoc1)C(=O)c1cc(S(N)(=O)=O)c(C)o1` it is -22.47%; for `CCc1ccc2c(c1)C(CCNC(=O)Cc1cccc(F)c1)C(=O)N2` (centres undefined) it is 1.678%.
For `COc1ncnc2c1CCN(C(=O)Cc1cccc(F)c1)CC2`, the “Percent Effect” value stood at 3.249%.
The figure for `CCCN1CCN(C(=O)c2cnccn2)[C@H]2CS(=O)(=O)C[C@H]21` is -1.357%; for `Cc1ccc(-c2nc(CN3CCOC(Cn4cncn4)C3)cs2)o1` (centres undefined) it is 11.16%; for `CCOc1cccc(C2CC(=O)NCc3nc(N4CCCC4)sc32)c1` (centres undefined) it is -6.785%.
The figure for `O=C1NCC2(CCCN(C(=O)c3ccc4c(c3)OCCO4)CC2)O1` (centres undefined) is 12.75%; for `O=C1CC2(CCN(C(=O)Cc3cc4c(cc3Cl)OCCO4)C2)C(=O)N1` (centres undefined) it is -1.867%; for `CN(C)S(=O)(=O)N1C[C@H]2CCC[C@@]2(COCc2ccccn2)C1.O=C(O)C(F)(F)F` it is 5.963%.
The figure for `CC(C)Cc1noc(CN(C)c2ncccn2)n1` is 119.3%; for `Cc1noc(C(C)C)c1C(=O)NCc1cccc(CN(C)C)c1` it is 74.15%.
As to `O=C(CN1CCN(CCO)CC1)NCCc1c(F)cccc1F`, the “Percent Effect” value is given as 0.9837%.
The figure for `Cc1c(-c2ccccc2)ncn1CC(c1cccnc1)N1CCOCC1` (centres undefined) is 2.3%.
The figure for `Cc1cc(N2CCC(C(=O)N(C)C)CC2)nc(-c2ccncc2)n1` is 121.6%; for `Cn1cnc(S(=O)(=O)N2C[C@@H]3CC[C@H](C2)N(Cc2cscn2)C3=O)c1` it is -55.67%; for `O=C(c1ccn[nH]1)N1CCCC(n2cncn2)C1` (centres undefined) it is 8.656%.
The figure for `COCC1CN(c2ccc3c(Cl)ccnc3c2F)CCO1` (centres undefined) is -23.97%.
As to `COc1ccccc1S(=O)(=O)N1CCC2(CC1)OCCCC2O` (centres undefined), the “Percent Effect” value is on record as 6.351%.
The figure for `CC(C)(C)SCC(=O)Nc1cc(-n2nnnc2C2CC2)ccc1F` is -2.902%.
The figure for `COc1ccc2c(c1)CC(C(=O)N(C)Cc1noc3c1CCCC3)CO2` (centres undefined) is -16.58%; for `CC(O)c1cn(CC2CCN(C(=O)c3cscn3)CC2)nn1` (centres undefined) it is -31.81%.
Consider `O=C(C1CCOCC1)N1CCc2ncnc(-c3ccc(F)cc3)c2CC1`, for which the “Percent Effect” value is listed as -7.65%.
The figure for `CCCC(C)(C)NC(=O)c1cnc(CC)s1` is -7.388%; for `CN1C(=O)[C@H]2CC[C@@H]1CN(C(=O)c1sccc1S(N)(=O)=O)C2` it is 0.6963%.
The figure for `O=S(=O)(NC[C@H]1OC[C@@H](NCc2cccs2)[C@@H]1O)c1ccccc1` is -1.267%.
The figure for `CS(=O)(=O)CCC(=O)NC1CC(c2ccccc2Cl)C1` (centres undefined) is -3.689%.
Take `O=C(NCC(c1ccc(F)cc1)N1CCOCC1)Nc1cn[nH]c1` (centres undefined): the “Percent Effect” value is 114.1%.
The figure for `CCc1c(C(=O)N2CCN(c3ncccn3)CC2)cnn1C(C)(C)C` is 6.599%.
The figure for `CC(=O)N[C@@H]1CN(Cc2nccn2C)C[C@H]1c1ccc(C)cc1` is -2.996%.
The figure for `CC(=O)c1cnc(NCCc2csc(-c3cnccn3)n2)nc1C` is -3.465%; for `COc1cc(CN(C(=O)Nc2cccnc2OC)C2CC2)ccc1O` it is -7.175%; for `COc1ccc(Cl)cc1CCNC(=O)N(C)CC1CCOC1` (centres undefined) it is 11.56%.
Turning to `Cn1cc(Cl)cc1C(=O)N1CCN(Cc2ccsc2)CC1`, the “Percent Effect” value is reported as -5.701%.
The figure for `COc1ccc(NC(=O)Cn2nc(C)ccc2=O)cc1OC` is 11.2%.
The figure for `COC[C@@H]1CCC[C@]12CN(S(=O)(=O)c1cccs1)CCO2` is -10.75%.
The figure for `C[C@@H]1C[C@H]2CN(C(=O)C3=CCCC3)C[C@H]2O1` is -41.87%; for `COc1ccc(CNC(Cc2ccsc2)c2ccc(C)cn2)c(OC)c1` (centres undefined) it is 101.2%.
Take `CN1CCN(C2CCN(CCOc3ccccc3)CC2)C1=O`: the “Percent Effect” value worked out at 94.15%.
The figure for `COc1ccc(CN[C@H]2CC[C@@]3(CCC(=O)N3)CC2)cc1.O=C(O)C(F)(F)F` is 13.86%.
The figure for `Cc1csc(C2(NC(=O)NCCN3CCOCC3)CCC2)n1` is -15.32%; for `Cc1cccc(CNC(CN2CCN(C)CC2)c2ccccc2)c1` (centres undefined) it is 16.68%; for `Cc1cccc(OCC(O)CN2CCC(Cn3cccn3)CC2)c1` (centres undefined) it is 104.3%.
Regarding `CC(C(=O)NCc1ccc(-n2cncn2)nc1)n1ccnc1` (centres undefined), the “Percent Effect” value was -4.71%.
The figure for `Cc1ccc2nc(C)c(C)c(C(=O)N3CCC4(CCO4)CC3)c2c1` is -9.053%; for `COC(CNC(=O)CNC(=O)c1ccccc1)c1cccc(Cl)c1` (centres undefined) it is -36.87%; for `CC(C(=O)NCC1(c2c(F)cccc2F)CCCC1)S(C)(=O)=O` (centres undefined) it is 26.11%.
The figure for `Cc1noc(C(C)N2CCN(CCN3CCCC3=O)CC2)n1` (centres undefined) is 121%.
The figure for `CC1(C(=O)N2CCOCC2)CNCCO1.Cl` (centres undefined) is 81.13%; for `CCC1CCCN(S(=O)(=O)c2cnn(C)c2)C1` (centres undefined) it is 12.29%; for `Cc1ncsc1CCC(=O)N1CCCC1c1cccnc1` (centres undefined) it is -20.99%.
`CNC1CCCN(Cc2noc(C3CC3)n2)C1.Cl` (centres undefined): the “Percent Effect” value is listed as -6.036%.
Turning to `O=C(C1CCS(=O)(=O)C1)N1CCC(=Cc2cccc(F)c2)CC1` (centres undefined), the “Percent Effect” value is given as 0.7274%.
The figure for `CC(C)(C)Nc1c(C2CCN(C(=O)C(C)(C)C)CC2)nc2ccccn12` is 124.8%; for `CC(C)n1nc(CN2CCCC2)c2c1CN(CC1CC1)CC2.O=C(O)C(F)(F)F.O=C(O)C(F)(F)F` it is 114.1%.
The figure for `c1ccc(CN2CCOC[C@H]2c2nc(-c3ccncc3)c[nH]2)nc1` is -4.896%.
The figure for `CCn1nc(C)c(CN(CCOC)C(=O)c2ccc(=O)[nH]n2)c1C` is -5.597%.
With `COc1ncccc1NC(=O)C1CCS(=O)(=O)C1` (centres undefined), the “Percent Effect” value was 1.624%.
The figure for `COCCCNC(=O)Cn1nnc(-c2cc3ccccc3o2)n1` is -9.995%.
`O=C(O)c1ccccc1-c1c(-c2ccccc2)ncn1C[C@H]1CCCN1`: the “Percent Effect” value was -12.22%.
Consider `COc1ccc(N2CCCC3(C2)CN(c2nncs2)CCO3)cc1` (centres undefined), for which the “Percent Effect” value is -4.383%.
For the compound `O=c1cc(CN2CCCC2)nc2n1CCCN(Cc1ccco1)C2`, the “Percent Effect” value is 15.57%.
The figure for `CCC1c2ccsc2CCN1C(=O)NCCNc1ncccn1` (centres undefined) is 9.072%; for `CC(C)[C@@H]1CN(c2ncc(F)cn2)C[C@H]1NS(=O)(=O)N(C)C` it is 83.11%.
As for `O=C(C1CCC2(CCN(Cc3cccnc3)CC2)CO1)N1CCCC1.O=C(O)C(F)(F)F.O=C(O)C(F)(F)F` (centres undefined), the “Percent Effect” value worked out at 90.21%.
The figure for `Cc1cc(C(F)(F)F)nc(C2CCCN2S(C)(=O)=O)n1` (centres undefined) is 108.4%.
The figure for `CC(C)(C)c1nc(CN2CCOC(Cn3cncn3)C2)cs1` (centres undefined) is 103.7%; for `CC(C)CN1CC[C@@H]2[C@@H]1CCN2S(=O)(=O)c1cn(C)cn1.O=C(O)C(F)(F)F` it is 9.969%; for `Cc1cccc(-c2noc(CN3CCC(c4ccn[nH]4)CC3)n2)c1` it is -15.7%.
The figure for `CC(C)(O)CSCCNCc1ccc(Cl)c2cccnc12` is 7.695%; for `Cc1cccc(COC2COC3(CCN(S(C)(=O)=O)CC3)C2)n1.O=C(O)C(F)(F)F` (centres undefined) it is 2.01%.
For the compound `Cn1c(C(=O)NCC2(N)CCCC2)cc2ccccc21`, the “Percent Effect” value was 105.3%.
The figure for `Cc1nnc2n1CCN(C(=O)c1cn(-c3ccc(F)cc3)nn1)C2` is 133.8%; for `N#CC1(NC(=O)CNCCn2cccn2)CCCCC1` it is 0.8723%; for `Nc1nnc(SCC(=O)NCC(O)c2ccccc2)s1` (centres undefined) it is 7.273%.
The figure for `Cc1ccsc1CN(CCN(C)C)C(=O)c1ccccc1C#N` is -7.458%; for `CC(=O)N1CCN(Cc2ccco2)CC2(CC(=O)N(C)C2)C1.O=C(O)C(F)(F)F` (centres undefined) it is 97.89%; for `CCn1c(N)nc2cc(C(=O)N3CCN(c4nccs4)CC3)cnc21` it is 5.725%.
The figure for `O=C(NCCOc1ccc2c(c1)OCO2)N1CCCC(CO)C1` (centres undefined) is 85.49%; for `CN(Cc1cccc(F)c1)C1CCN(CCc2ccccn2)CC1` it is 5.619%; for `Cc1ccc(OCC(O)CNC(=O)C2(c3ccc(F)cc3)CC2)cc1` (centres undefined) it is -8.798%.
Regarding `CC(C)c1cc(NC(=O)CN2CCC(C(N)=O)CC2)on1`, the “Percent Effect” value turned out to be 115.1%.
For `CN(Cc1ncnn1C)C(=O)CCCn1ccc2cc(Cl)ccc21`, the “Percent Effect” value was 8.375%.
The figure for `CC(C)CCn1nc2ccc(S(=O)(=O)N3CCOCC3)cn2c1=O` is 120.3%; for `O=C(c1ccccc1)N1C[C@@H]2CC[C@H](C1)N(Cc1cc(F)ccc1Cl)C2` it is -19.41%; for `CN1CCN(c2cnn(CCn3cccn3)c(=O)c2)CC1` it is 1.729%.
The figure for `Cc1cnc(C(=O)N2CC[C@H]3[C@@H]2CCC(=O)N3c2cccnc2)cn1.O=C(O)C(F)(F)F` is 0.08604%; for `N#Cc1ccccc1C(=O)NCCC1CN(Cc2ccco2)CCO1` (centres undefined) it is 86.72%; for `Cc1cn2c(n1)CCC(NC(=O)c1cc(Br)cn1C)C2` (centres undefined) it is -1.001%.
As for `Cn1cnc2cc(C(=O)N3CCN(CCO)[C@@H]4CS(=O)(=O)C[C@@H]43)ccc21`, the “Percent Effect” value was -4.245%.
The figure for `CCOc1cccc(NC(=O)c2cc[nH]n2)n1` is 87.66%; for `CC(=O)N1CCN(C(=O)CNc2ccc3ncsc3c2)CC1` it is -9.479%; for `CCCS(=O)(=O)N1CCCC1c1cccc(N(C)C)c1` (centres undefined) it is 5.298%.
As to `Cc1nc2c(c(C)c1CC(=O)NCc1ccc(F)cc1)c(=O)[nH]n2C`, the “Percent Effect” value came to 91.6%.
Regarding `CCn1nc2c(cc1=O)CN(Cc1nc(CCOC)no1)CC2`, the “Percent Effect” value is -7.437%.
Consider `COc1ccc2c(c1)OCC(Cc1ccc(N(C)C)nc1)C2` (centres undefined), for which the “Percent Effect” value is -17.41%.
On to `CNC(=O)C1CCN(C(=O)c2cccn2Cc2cccs2)CC1`, for which the “Percent Effect” value is 0.5999%.
Consider `Cc1cnc(C(C)(C)NC(=O)NCc2ccc(C#N)cc2F)s1`, for which the “Percent Effect” value came out at -5.008%.

The values are drawn from ChEMBL document CHEMBL3988442, “University of Dundee, Small-Polar-MMV Screening Library” (2021).
